Rows were chosen to be rich in hits. Some 3.8% of all compounds tested hit in one or more screens of this group.
PrPC TRFRET – inhibitors of human cell surface prion protein PrPC, primary screen, cell-based, TR-FRET; Major prion protein (Homo sapiens), P04156; TR-FRET read-out; inhibition, % at 13.8 µM; hit rate 0.43% among 370,000; AID 720596, 2013; in the data active means inhibition above about 24%; further: 0% = median of the test wells and 100% = reference compound wells
Mtb hypoxia rep – PubChem AID 1159583; M. tuberculosis hypoxia-regulated fluorescent reporter, fluorescence; fluorescence inhibition, % (no concentration beside the values); hit rate 0.1% among 300,000; in the data active means fluorescence inhibition mostly above about 23%, no sharp cut-off; inactive means mostly below about 17%
Mtb FBA inh – Mtb FBA enzyme inhibitors, primary screen, biochemical, fluorescence, strain H37Rv. purified M. tuberculosis FBA, fluorescence read-out. inhibition, % at 1 µM. hit rate 2.3% among 360,000. AID 588726, 2011; in the data active means inhibition above about 27%;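 further: 0% = vehicle and 100% = reference inhibitor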
Target sequence (P9WQA3 whole entry, looked up): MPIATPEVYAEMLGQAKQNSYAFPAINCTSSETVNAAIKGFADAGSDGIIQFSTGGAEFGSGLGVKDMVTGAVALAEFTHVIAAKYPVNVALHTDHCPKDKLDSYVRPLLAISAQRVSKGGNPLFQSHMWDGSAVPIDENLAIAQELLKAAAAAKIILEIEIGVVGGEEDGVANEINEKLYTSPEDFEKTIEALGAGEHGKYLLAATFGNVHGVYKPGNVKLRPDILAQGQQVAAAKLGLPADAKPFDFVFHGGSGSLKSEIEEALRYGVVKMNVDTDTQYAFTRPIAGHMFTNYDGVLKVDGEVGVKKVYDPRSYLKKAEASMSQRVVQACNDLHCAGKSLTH
Yp Topo-I inh – Yersinia pestis topoisomerase I inhibitors, primary screen, biochemical, cleavage product accumulation, plate reader, single point | AID 504884, 2011 | DNA topoisomerase I (Yersinia pestis CO92) | hit rate 0.064% among 360,000 | Y. pestis Topo-I cleavage product accumulation | activity, % at 10 µM; in the data active means activity above about 50%, passing the limit was not always enough
GDH-TPI inh – GDH-TPI coupling enzyme inhibitors, primary screen, artefact control for M. tuberculosis FBA inhibitor project, biochemical, absorbance, full deck; GDH-TPI coupled enzyme counterscreen, NADH absorbance; AID 588335, 2011; hit rate 1.2% among 360,000; inhibition, % at 4.8 µM; in the data active means inhibition above about 30%;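 further: 0% = DMSO wells and 100% = wells lacking the enzyme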
PrP 5UTR inh – inhibition of PrP 5' UTR reporter expression; AID 488862, 2010; inhibition, % (no concentration beside the values); hit rate 0.35% among 340,000; cell-based PrP 5' UTR mRNA reporter, plate reader; in the data active means inhibition above about 52%; further: 0 = median of the neutral control wells
* marks the source's active call; other numbers are inactive results; · = no result given; + = active, no number.

SMILES | PrPC TRFRET | Mtb hypoxia rep | Mtb FBA inh | Yp Topo-I inh | GDH-TPI inh | PrP 5UTR inh
COc1cccc(N2C(CC(=O)O)c3cc(C(F)(F)F)ccc3S2(=O)=O)c1 (stereo not drawn) | · | 20 | · | · | · | ·
NS(=O)(=O)c1ccc(-c2ccc(/C=N/NC(=O)c3ccc([N+](=O)[O-])cc3)o2)cc1 | 0 | · | 5 | 3 | 62* | -17
CCCC(C)C(=O)Nc1ccc(Cl)cn1 (stereo not drawn) | -7 | · | -5 | -6 | 31* | -29
CNC(=S)N1N=C(c2cccs2)CC1c1ccc(F)cc1 (stereo not drawn) | -6 | -7 | 8 | -2 | 36* | ·
COc1cc(/C=N/NC(=O)c2cc3c(ccc4ccccc43)o2)cc(OC)c1O | -5 | · | 5 | 8 | 49* | -15
CCc1cc(=O)oc2cc(OC(C)C(=O)NCC3CCC(C(=O)O)CC3)c(Cl)cc12 (stereo not drawn) | -6 | · | 6 | 2 | 13 | -34
COc1ccc(/C=N/Nc2nc(C)c([N+](=O)[O-])c(N(C)c3ccccc3)n2)cc1OC | 0 | · | -3 | -10 | 45* | 7
COc1cc(NC(=O)c2ccco2)c(OC)cc1NC(=O)Nc1ccc(Cl)cc1 | 2 | -4 | 7 | -17 | 31* | -5
COc1cc(/C=C/c2[nH]c(=O)[nH]c(=O)c2[N+](=O)[O-])cc(OC)c1O | -16 | 7 | -4 | -13 | 31* | -11
CCOc1ncccc1C(=O)Nc1ccc2c(c1)OCO2 | 2 | · | 0 | 5 | -9 | -16
O=C(CN1CCN(C2CCCCC2)CC1)Nc1ccccc1-c1ccccc1 | -13 | 2 | 0 | 6 | 3 | -22
Cc1cc(OC(C)C(=O)NC2CCN(Cc3ccccc3)CC2)c2c(C)cc(=O)oc2c1 (stereo not drawn) | · | 3 | 10 | 14 | 1 | 2
Cc1nc(NC(=O)/C=C/c2ccco2)sc1C | -2 | 6 | 0 | -2 | 32* | -190
COP(=O)(OC)c1nc(-c2ccc(C)cc2)oc1N1CCCCC1 | -3 | 3 | + | 15 | 16 | 3
Cc1c(N=C2NN=C(c3c[nH]c4ccccc34)CS2)c(=O)n(-c2ccccc2)n1C | -5 | 2 | 0 | 2 | 50* | -10
O=C(COc1ccccc1)NCC(=O)NN=Cc1cccs1 | · | 8 | · | · | · | ·
CCOC(=O)c1cnc2ccc(C(=O)OC)cc2c1NCCCN1CCOCC1 | -2 | 11 | 19 | -1 | 53* | -10
NC(=NO)c1nc(N2CCCC2)nc(N2CCCC2)n1 | · | -5 | · | · | · | ·
CN1CCN(CCCNC(=O)c2cc3c(=O)n(C)c4ccccc4c3s2)CC1 | -14 | 3 | 89* | -12 | 12 | -21
CCOc1cc(/C=N\Nc2ncc(F)c(N3CCOCC3)n2)ccc1Oc1nc(Cl)ncc1F | -7 | · | -3 | 7 | 33* | -17
Cc1ccc(C=NNc2nc3ccccc3s2)o1 | · | 0 | · | · | · | ·
COc1cc(C(=O)N/N=C/c2cn(Cc3cccc(F)c3)c3ccccc23)ccc1O | 6 | · | 4 | -11 | 35* | 5
CNc1ncc(C(=O)c2ccc(Cl)c(Cl)c2)s1 | 6 | -6 | -1 | 6 | 34* | -56
CCN1C(=O)C2(C(C(=O)c3ccc(C)o3)=C(O)C(=O)N2CCCN2CCOCC2)c2ccccc21 (stereo not drawn) | -7 | 18 | -2 | -6 | 10 | -22
CN1CCN(c2ccc(C=O)cc2)CC1 | -1 | · | -3 | 11 | 37* | -3
SMILES | PrPC TRFRET | Mtb hypoxia rep | Mtb FBA inh | Yp Topo-I inh | GDH-TPI inh | PrP 5UTR inh
Nc1ccc(-c2nc3cc([N+](=O)[O-])ccc3o2)cc1 | -10 | 7 | 0 | -9 | 42* | -84
COc1cc(C=NNS(=O)(=O)c2ccc(C)c([N+](=O)[O-])c2)cc([N+](=O)[O-])c1O | · | 3 | · | · | · | ·
COC(=O)c1ccc(C23CC4(C2)C(CN(C)C4c2ccccc2)C3c2ccccc2)cc1 (stereo not drawn) | · | 12 | · | · | · | ·
CN(C)C=NC(=S)Nc1ccc(Br)cc1F | · | -2 | · | · | · | ·
CS(=O)(=O)c1ccc2nc(NC(=O)c3cccs3)sc2c1 | -4 | · | -2 | 0 | 49* | -18
COc1ccccc1/C=C\C=N\NC(=O)CCn1nnc2ccccc21 | 0 | · | 4 | 17 | 38* | -19
COc1cc(Cl)c(C)cc1NC(=O)COC(=O)C=Cc1c(C)nn(C2CCS(=O)(=O)C2)c1Cl (stereo not drawn) | · | 17 | · | · | · | ·
Cc1ccc(S(=O)(=O)N(C)Cc2ccc(C(=O)NN=C3CCCC(=O)C3)cc2)cc1 | · | 6 | · | · | · | ·
COc1ccc(C(=O)c2sc(NC(C)C)nc2N)cc1OC | -9 | · | -2 | -6 | 37* | 1
Oc1ccc(/C=N/NC(=S)Nc2cccnc2)cc1 | 3 | · | 5 | 4 | 36* | -22
COc1ccc(CN(Cc2cccn2C)C(=O)c2cc3cc(OC)ccc3[nH]2)cc1 | -2 | 6 | 22 | 51* | 1 | -15
O=C(NN=Cc1cccnc1)c1cccc(NC(=O)c2ccccc2Cl)c1 | · | 1 | · | · | · | ·
COc1ccc(-c2nc(CCl)cs2)cc1 | -5 | 9 | 3 | -7 | -12 | -57
COc1ccc(-c2cc(=Nc3ccc(C(=O)O)cc3)c3cc(C)ccc3o2)cc1 | 5 | 3 | + | 4 | 9 | -74
O=C(Cc1ccc(O)cc1)NN=Cc1cccnc1 | · | 8 | · | · | · | ·
COc1ccc(-c2cc3cc4c(cc3cn2)OCO4)cc1 | 6 | 12 | 20 | -2 | 6 | -7
COC(=O)C1=C(c2cc3ccccc3s2)CC2CCC1N2C(=O)N1CCC(C)CC1 (stereo not drawn) | · | 1 | · | · | · | ·
CC=CC=CC(=O)Nc1cccc(C2=NOC3(C2)CC(C(N)=O)N(C(=O)C(c2ccccc2)c2ccccc2)C3)c1 (stereo not drawn) | · | 4 | · | · | · | ·
CCOC(=O)C1=C(C)NC(C)=C(C(=O)OCC)C1c1cccs1 | 3 | 6 | -3 | 0 | 8 | -6
CCCCNc1c(-c2ccc(-c3cccc(Cl)c3)cc2)nc2ccccn12 | 8 | 3 | 23 | 5 | 10 | -31
O=C(OCC(=O)c1ccc[nH]1)c1ccccc1 | -3 | 2 | 0 | 2 | -8 | -25
COC(=O)c1cn(C)c2ccc(S(=O)(=O)N3CCCCC3)cc2c1=O | 6 | -3 | 5 | -9 | 40* | -9
O=C(CCS(=O)(=O)c1ccccc1)Nc1ccc(-c2nc3ccccc3s2)cc1 | 1 | 5 | 31* | 5 | 7 | -20
C#CCOCCOCCOCCNc1nc(N2CCN(C(=O)Cn3cc(CC(C)O)nn3)CC2)nc(N2CCN(C(=O)C(C)n3cc(CCCN=C(N)N)nn3)CC2)n1 (stereo not drawn) | · | 22 | · | · | · | ·
Cc1cc(=O)oc2c3c(cc(OCC(=O)NCc4ccncc4)c12)OC(C)(C)CC3 | 3 | · | + | 18 | 16 | -14
COCCNc1nc(Oc2ccccc2)c2sccc2n1 | 3 | · | 8 | 9 | 9 | ·

Compound activity: PubChem, several laboratories
